Measurements taken from PubChem BioAssay (NCATS).
Records with an inconclusive call do not appear. Entries that show only a call come without a potency. The source made the active and inactive calls. The call rests on the fitted dose curve.

Experiment: Cytotoxicity counterscreen for inhibitors of SARS-CoV-2 cell entry (AID 1645845); further: nearly all actives have a fitted effect of over 50% in size
Conditions: cell viability (SARS-CoV-2 entry assay cells); series mostly up to 57.1 µM
Method in brief: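 Expi293F/hACE2 cells seeded overnight; cpd pin-transferred in DMSO, 1 h preincubation, + media, 48 h 37 C 5% CO2; ATPLite 1step luminescence; normalized to cells and no cells.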
Potency means the concentration at half of the fitted maximal effect.

SMILES	Potency
CN(C)CCOc1ccccc1Cc1ccccc1	inactive
Cc1ncc(CSSCc2cnc(C)c(O)c2CO)c(CO)c1O	inactive
C=CCOc1cc(Cl)ccc1C(=O)NCCN(CC)CC	inactive
Cc1cc2nc3ccc(=[N+](C)C)cc-3sc2cc1N	22.4 µM (active)
Cc1ccc(C(=O)Oc2ccc(C(O)CNC(C)(C)C)cc2OC(=O)c2ccc(C)cc2)cc1 (stereo not drawn)	inactive
COc1cc(C(=O)OCCCN2CCCN(CCCOC(=O)c3cc(OC)c(OC)c(OC)c3)CC2)cc(OC)c1OC	inactive
CCO[C@@H]1O[C@H](C(COCc2ccccc2)OCc2ccccc2)[C@H](OCc2ccccc2)[C@H]1O (stereo partly drawn)	inactive
CN1CCC(OC(c2ccccc2)c2ccccc2)CC1	inactive
CN1C[C@H](C(=O)N[C@]2(C)O[C@@]3(O)[C@@H]4CCCN4C(=O)[C@H](Cc4ccccc4)N3C2=O)C[C@@H]2c3cccc4[nH]cc(c34)C[C@H]21	inactive
NC1=NCC2c3ccccc3Cc3ccccc3N12 (stereo not drawn)	inactive
C[N+]1(CC2COC(c3ccccc3)(C3CCCCC3)O2)CCCCC1 (stereo not drawn)	inactive
O=C(Nc1ccc(Cl)cc1)Nc1ccc(Cl)c(C(F)(F)F)c1	22.4 µM (active)
C=CCOc1ccccc1OCC(O)CNC(C)C (stereo not drawn)	inactive
OC(CCN1CCCCC1)(c1ccccc1)c1ccccc1	inactive
COCCc1ccc(OCC(O)CNC(C)C)cc1 (stereo not drawn)	inactive
CCCCCCCCCCCCCCCC[n+]1ccccc1	11.2 µM (active)
O=C1C(CCS(=O)c2ccccc2)C(=O)N(c2ccccc2)N1c1ccccc1 (stereo not drawn)	inactive
C/C=C(/C(=C/C)c1ccc(O)cc1)c1ccc(O)cc1	inactive
